Shiga toxin inh: blocks Shiga toxin action in Vero cells; Vero cells, Shiga toxin protein synthesis inhibition reporter; inhibition, % at 38.7 µM; actives 9.2% (n = 290,000); in the data active means inhibition mostly above about 28%, no sharp cut-off; inactive means mostly below about 43%
LmPK inh: blocks Leishmania mexicana pyruvate kinase activity | Potency, µM (highest dose often 57.5 µM), usual class: inhibitors | actives 0.37% (n = 290,000) | purified LmPK, Kinase-Glo ATP luminescence, 1 h
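0.1 nM LmPK, 0.5 mM PEP, 0.1 mM ADP; 50 mM imidazole pH 7.2, 7 mM MgCl2, 50 mM KCl; 1 h RT. Kinase-Glo luminescence readout, normalized to no-enzyme (full inhibition) and uninhibited wells.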
Giardia FBPA inh: Giardia lamblia aldolase inhibition. Potency, µM (titrated, usually from 59.6 µM), usual class: inhibitors. actives 0.71% (n = 290,000). AID 2451. purified Giardia FBPA; further: nearly all actives have a fitted effect of over 55% in size
Target sequence (A8B2U2 whole entry, looked up): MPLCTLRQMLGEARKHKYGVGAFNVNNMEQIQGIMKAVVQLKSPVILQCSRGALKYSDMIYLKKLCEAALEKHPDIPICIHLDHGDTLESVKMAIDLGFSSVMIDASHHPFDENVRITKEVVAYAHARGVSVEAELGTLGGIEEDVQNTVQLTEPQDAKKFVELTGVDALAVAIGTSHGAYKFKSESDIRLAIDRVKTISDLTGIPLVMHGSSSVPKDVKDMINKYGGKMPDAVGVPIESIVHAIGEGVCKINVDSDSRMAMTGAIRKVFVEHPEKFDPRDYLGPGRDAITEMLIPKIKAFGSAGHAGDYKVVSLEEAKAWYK
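Giardia FBPA (40 nM reagent) was preincubated 10 min at RT with compound (up to 57.5 uM final), then substrate plus GAPDH/TPI/NAD/arsenate coupling system with diaphorase/resazurin was added; resorufin fluorescence (525/598 nm) was read after 20 min.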
TbPYK inhibitor: blocks Trypanosoma brucei pyruvate kinase. TbPYK enzyme, Kinase-Glo Plus ATP luminescence, 45 min. actives 0.12% (n = 410,000). AID 624173. Potency, µM (doses to about 76.8 µM), hits mostly inhibitors; further: nearly all actives have a fitted effect of over 50% in size
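T. brucei PYK with substrate was exposed to pin-transferred compounds across a concentration series, then started with 130 uM ADP (final). After 45 min at room temperature, Kinase-Glo Plus luminescence was read, normalized and curve-fitted.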
Cycloheximide cs: affects cycloheximide protein synthesis inhibition readout, counter-screen. actives 12% (n = 300,000). cell reporter, cycloheximide protein synthesis inhibition counterscreen. AID 2314. max response, %; in the data active means max response mostly above about 13%, no sharp cut-off; inactive means mostly below about 14%; further: read at 38.3 µM for the half of the compounds with a filed dose
Sm TGR block: inhibitors of Schistosoma mansoni thioredoxin glutathione reductase. Q962Y6. purified TGR, DTNB reduction, TNB absorbance 405 nm. Potency, µM (top dose mostly 114 µM), actives largely listed as inhibitors. actives 3% (n = 360,000); further: nearly all actives have a fitted effect of over 60% in size
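Kinetic colorimetric format: TGR-catalysed, NADPH-driven DTNB reduction monitored via TNB absorbance. Enzyme dispensed at 20 nM; compound exposure 15 min at room temperature before reaction start.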
Hits are given with their value; n = inactive; u = inconclusive; x = no result given; + = active, no number; [ ] = another dose, or the depositor's remark. The entries come from a sample that favours hits as a whole. Unless noted, the call rests on the fitted dose curve; in most records, active means well fitted curve in the direction sought with a large enough effect; inconclusive means small, poorly fitted or top-dose-only effect, or another doubt; inactive means no such curve, though single readings can be large; an effect the other way counts as inactive or inconclusive.

SMILES	Shiga toxin inh	LmPK inh	Giardia FBPA inh	TbPYK inhibitor	Cycloheximide cs	Sm TGR block
O=C(O)c1cccc(N2C(=O)CSC2=S)c1	n	n	n	n	19	n
Cc1cc(C)nc(Nc2n[nH]c(C)n2)n1	n	n	n	n	n	n
Cc1occc1C(=O)NCCCCNC(=O)c1ccoc1C	n	n	n	n	n	n
CCn1c(/C=C/c2ccccc2)nc2ccccc21	62.2	22.4µM	n	n	33.2	n
CNC(=S)Nc1ccc([N+](=O)[O-])cc1C	n	n	n	n	n	10µM
Cc1ccc(N=c2c([N+](=O)[O-])nn(-c3ccc4c(c3)OCCO4)n2O)cc1F	141	n	n	n	33	n
COc1ccc2[nH]cc(CCNC(=O)c3ccco3)c2c1	x	x	x	n	x	n
CN(CCC#N)C(=O)COC(=O)c1cccnc1Nc1ccccc1F	n	n	n	n	16	n
Cc1cc(/C=C(\C#N)C(=O)Nc2ccccc2)c(C)n1-c1ccc(C(=O)O)cc1	n	n	n	n	n	n
CCCc1nn2c(=O)cc(COC(=O)c3ccc(NC(=O)c4cccs4)cc3)nc2s1	x	x	x	n	x	n
CCOC(=O)c1c(Nc2ccc(C)c(C)c2)nnc(-c2ccccc2)c1-c1ccccc1	x	x	x	n	x	n
COc1ccc(CC(=O)c2ccccc2C(=O)O)cc1	n	n	n	n	n	n
Cc1cccc(NC(=O)CNC(=O)c2cccs2)n1	x	x	x	n	x	n
CCC(C)/C(C)=N/NC(=O)c1ccc(COc2ccc(Cl)c(C)c2)cc1 (stereo not drawn)	n	n	n	n	38.5	n
O=P(O)(O)c1ccccc1OCCOCCOCCOCCOc1ccccc1P(=O)(O)O	n	n	n	n	42	n
O=C(NC1CCCCC1)c1ccc2c(c1)N(Cc1ccccc1Cl)C(=O)c1ccccc1S2	x	x	x	n	x	n
O=C(CCSCc1cccc(F)c1)NCc1ccc(F)cc1	n	n	n	n	n	n
CN(C)c1ccc(CNC(=O)c2cnc3sc(N4CCOCC4)nn3c2=O)cc1	x	x	x	n	x	n
CC1CCN(C(=O)CS(=O)(=O)Cc2ccccc2)CC1	77	n	n	n	35	n
O=C(N/N=C1\CCCc2oc(C(=O)O)cc21)c1ccccc1	74	n	n	n	44	n
COc1ccc(C2Nc3ccccc3C(=O)N2c2ccc(C)cc2)cc1Cn1nnc2ccccc21 (stereo not drawn)	53	n	n	n	51	n
CCn1ccc(C(=O)Nc2ccc(Cl)cn2)n1	n	n	n	n	39.1	n
COc1ccc(NC(=O)/C(Cl)=C(/Cl)S(=O)(=O)Cc2ccc(C)cc2)cn1	n	n	n	n	n	2.5µM
CCN(CC(=O)NC(C)(C)C)C(=O)CCl	n	n	n	n	n	50.1µM
CCCC(=O)OCc1cnc(C)c2oc(=O)c(C(=O)Nc3ccccc3)cc12	x	x	x	n	x	n
SMILES	Shiga toxin inh	LmPK inh	Giardia FBPA inh	TbPYK inhibitor	Cycloheximide cs	Sm TGR block
O=S(=O)(Nc1ccc(-c2ccc(N3CCCC3)nn2)cc1)c1ccccc1Cl	x	x	x	n	x	n
Cn1c(CCCNC(=O)c2ccco2)nc2ccccc21	x	x	x	n	x	x
COc1cc(/C=N/Nc2nc(C)cc(C)n2)ccc1O	x	x	x	n	x	x
O=c1c2cc(-c3ccccc3)sc2ncn1-n1cccc1	79.4	n	n	n	39.3	n
Cc1c(C)c2ccc(OCC(=O)Nc3nccs3)cc2oc1=O	78	n	x	n	45	n
Cc1ccc(NC(=O)c2ccc3nc[nH]c3c2)nc1	n	n	x	n	n	n
COc1ccc(S(=O)(=O)NCCc2ccco2)cc1OC	n	n	n	n	n	n
O=C(CNC(=O)/C=C/c1ccco1)N=Nc1c(O)[nH]c2ccccc12	n	n	n	n	n	7.1µM
O=C1C(=O)N(CCCN2CCOCC2)C(c2ccc(F)cc2)/C1=C(/O)c1ccccc1 (stereo not drawn)	n	n	n	n	n	u
COc1ccc(-c2cc(C3C4C=CCCC4(C)C(=O)N3Cc3ccccc3)ccc2F)cc1OC (stereo not drawn)	n	x	n	x	n	x
CN(C)c1ccc(N2CC(C)(C)C2=O)cc1	44	n	n	n	33	n
COc1ccc(-c2cn(-c3ccc(C)cc3)c(S(=O)(=O)CC(=O)Nc3ccccc3)n2)cc1	x	x	x	n	x	n
O=C(NNC(=O)c1ccc2nc[nH]c2c1)c1ccccc1	x	x	x	n	x	n
COc1cc(C2c3cc4c(cc3OC(NCCc3ccccc3)C2C)OCO4)cc(OC)c1OC (stereo not drawn)	x	x	x	n	x	x
CCN(C(=O)CN(C)S(=O)(=O)c1ccc2c(c1)c(=O)n(C)c(=O)n2C)c1ccc(OC)cc1	x	x	x	n	x	n
CCOc1ccc(C2=CSC3=NCCN23)cc1[N+](=O)[O-]	n	n	n	n	n	n
COc1ccc(/C=C/C(=O)NCc2ccccn2)cc1OC	n	n	u	n	n	n
O=C(NC1CCCCCC1)c1ccc2c(=O)n3c(nc2c1)CCCCC3	n	n	n	n	31	n
COc1cccc(C(=O)/C=C/Nc2ccc(NC(C)=O)cc2)c1	n	u	n	n	42.4	n
O=[N+]([O-])c1cccc(/C=N/N2CCN(Cc3ccccc3)CC2)c1	83	n	n	n	27	n
COC(=O)[C@@]1(Cc2ccc(OC)cc2)[C@H]2c3cc(C(=O)N(C)C)n(Cc4ccc(C(F)(F)F)nc4)c3C[C@H]2CN1C(=O)c1ccccc1	x	x	n	x	x	x
CC(=O)c1cccc(NC(=O)c2cc(-c3ccco3)on2)c1	96.9	n	n	n	35.2	n
O=C(Nc1cccc(F)c1)N1CC2(CCN(C(=O)c3ccncc3)CC2)C1	x	x	n	n	x	x
N#CCNC1CC(=O)N(c2ccccc2)C1=O (stereo not drawn)	n	n	n	n	n	n
O=C(/C=C/c1cn(CC(O)CN2CCCCCC2)c2ccccc12)c1ccccc1 (stereo not drawn)	x	x	x	n	x	u
SMILES	Shiga toxin inh	LmPK inh	Giardia FBPA inh	TbPYK inhibitor	Cycloheximide cs	Sm TGR block
O=C(Nc1ccc2nc(SCC(=O)N3CCOCC3)sc2c1)c1ccc(Cl)cc1	x	x	x	n	x	n
Cc1ccc(C)c(NC(=O)c2cc(S(=O)(=O)N3CCCCCC3)ccc2F)c1	x	x	x	n	x	n
O=C(CC(c1ccc(F)cc1)c1ccco1)N1CCOCC1 (stereo not drawn)	n	n	n	n	n	n
COc1cnn(-c2cccc(C)c2)c(=O)c1Cl	n	n	n	n	19.3	n
Cc1ccc(CSCC(=O)Nc2ccc3c(c2)OCO3)cc1	57	n	n	n	n	n
CCCS(=O)(=O)NCCc1csc2nc(-c3ccc(OC)cc3)nn12	x	x	x	n	x	n
CC(C)Cc1cc(C(=O)Nc2ccc(F)cc2F)no1	90.4	n	n	n	56.2	n

Screens (PubChem)
